# High-throughput results (PubChem BioAssay)
# Hits are enriched below; roughly 8.1% of the tested compounds scored in any of these assays.
# MCF10A rereplic – A quantitative high throughput screen for small molecules that induce DNA re-replication in MCF 10a normal breast cells; actives 2.9% (n = 350,000); MCF 10A DNA re-replication, Hoechst nuclear intensity, 48 h; Potency, µM (top dose mostly 46.1 µM), usual class: activators; AID 624296, 2012; note: nearly all actives have a fitted effect of over 50% in size
# KB-V1 MDR tox – qHTS assay for MDR1-selective chemotherapeutics: Primary screen using the drug-selected MDR subline cells KB-V1 | KB-V1 MDR cells viability, CellTiter-Glo, 72 h | Potency, µM (doses to about 46.1 µM), usual class: cytotoxic | actives 3.4% (n = 400,000) | AID 1347076, 2019; note: nearly all actives have a fitted effect of over 60% in size
#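 KB-V1, DMEM (no phenol red) + 10% FBS; cpd pin-transferred, titration series; 72 h, 37 degrees C; CellTiter-Glo, luminescence. Data normalized, curve-fit.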
# KB-3-1 tox – qHTS assay for MDR1-selective chemotherapeutics: Primary screen using the parental adenocarcinoma cell KB-3-1; actives 1.4% (n = 400,000); Potency, µM (doses to about 46.1 µM), most hits filed as cytotoxic; KB-3-1 viability, CellTiter-Glo ATP luminescence, 72 h; note: nearly all actives have a fitted effect of over 60% in size
#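 Here the drug-naive KB-3-1 line serves as comparator for MDR sub-line selectivity; cells received compound titrations, 72 h at 37 °C, then CellTiter-Glo readout.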
# SW480 rerep – A quantitative high throughput screen for small molecules that induce DNA re-replication in SW480 colon adenocarcinoma cells. SW480 DNA re-replication, Hoechst DNA content imaging, 48 h. Potency, µM (doses to about 46.1 µM), actives largely listed as activators. actives 1.8% (n = 340,000). AID 624297, 2012; note: nearly all actives have a fitted effect of over 55% in size
#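 SW480 cells exposed to compounds for 48 hr at 37 C, 5% CO2, then Hoechst-stained 40 min. Nuclear DNA content imaged by fluorescence scanning (405 nm excitation, 500-530 nm emission); re-replication scored as increased high-intensity nuclei.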
# ELG1 DNA repair – qHTS screen for small molecules that inhibit ELG1-dependent DNA repair in human embryonic kidney (HEK293T) cells expressing luciferase-tagged ELG1. HEK293T ELG1-luciferase reporter, luminescence, 16 h; DNA damage induced by 5-fluorouridine. Potency, µM (top dose mostly 46.1 µM), hits mostly inhibitors. actives 2.3% (n = 330,000). AID 504467, 2011; note: nearly all actives have a fitted effect of over 55% in size
#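 Quantitative HTS, concentration-response format. 2,000 cells/well co-treated with 5-fluorouridine and compound, 16 hr in 5% CO2 at 37 °C; ONE-Glo luminescence read after 30 min.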
# Hits are given with their value; i = inactive; ? = inconclusive; nt = no result shown; [ ] = dose if it differs, or a comment. Calls come from the whole dose curve; as a rule, active = well fitted curve in the direction sought with a large enough effect; inconclusive = small, poorly fitted or top-dose-only effect, or another doubt; inactive = no such curve, though single readings can be large; an effect the other way counts as inactive or inconclusive.
SMILES,MCF10A rereplic,KB-V1 MDR tox,KB-3-1 tox,SW480 rerep,ELG1 DNA repair
N#CC1(Cc2ccccc2Cl)c2ccccc2C=CN1C(=O)c1ccccc1 (stereo not drawn),i,21µM,?,i,?
Cn1c(=O)n(Cc2ccccc2)c(=O)c2c1nc1n2CCN1Cc1ccco1,0.73µM,i,i,?,i
COc1ccc(C2c3ccc4ccccc4c3Oc3ncn(CCN(C)C)c(=N)c32)cc1 (stereo not drawn),21µM,?,?,?,i
CC(C)c1ccc(-n2cccc2/C=C2/C(=N)N3C=CSC3=NC2=O)cc1,23µM,21µM,?,?,16µM
Cc1ccc(C)c(SCC(=O)NC2CCS(=O)(=O)C2)c1 (stereo not drawn),i,i,i,i,i
NNc1nc2cccnc2n(CCNc2ncc(C(F)(F)F)cc2Cl)c1=O,20.6µM,?,?,i,?
CC(C)C(=O)N[C@H]1CCC2C3CC=C4C[C@@H](O)CC[C@]4(C)C3CC[C@@]21C (stereo partly drawn),i,i,i,i,i
Cc1ccc(Cl)cc1N1CCN(S(=O)(=O)c2ccc3c(c2)oc(=O)n3C)CC1,i,13µM,i,i,i
Cc1ccc(OCC(=O)N(c2ccccn2)C2CCCCC2)c(C)c1,i,18µM,i,i,i
Cc1ccc2c(c1)[C@@H]1[C@H](CO2)[C@H](c2ccccc2)[C@]2(C)C(=O)N[C@H](C)C(=O)N12,i,i,i,i,i
O=C(O)c1ccccc1-c1cn2cc(Cl)ccc2n1,i,i,i,i,?
Cc1[nH]n2c(=O)cc(-c3ccc(Cl)cc3)nc2c1-c1ccccc1,nt,i,?,nt,nt
CSc1ccc(-c2ccc3c(c2)c(Sc2ccccc2)c(-c2ccccc2)n3C)cc1,nt,i,i,nt,nt
CC(CC(=O)N1CCN(S(=O)(=O)c2ccc([N+](=O)[O-])cc2)CC1)c1ccccc1 (stereo not drawn),i,i,i,i,i
CN(C)CCCn1c(N)c(S(=O)(=O)c2ccccc2)c2nc3ccccc3nc21,23µM,i,i,?,i
CCNC(=S)N1CCN(S(=O)(=O)c2cccc(C(F)(F)F)c2)CC1,i,23µM,i,i,i
O=C(N/N=C/c1cccnc1)c1ccc(CN2c3cccc4cccc(c34)S2(=O)=O)cc1,i,i,i,i,23µM
CC[C@H]1c2[nH]c3ccccc3c2C[C@@H]2C(=O)N(c3ccc(F)cc3)C(=O)N21,i,i,i,i,8.2µM
Cc1ccccc1C(=O)N1CCN(c2ccc(NC(=O)Cc3ccccc3)cc2)CC1,i,i,i,i,18.3µM
O=C(CN1CCN(S(=O)(=O)c2ccc(F)cc2)CC1)Nc1cc(C(F)(F)F)ccc1Cl,?,i,i,i,26µM
CCc1ccc(C2=NN(c3ccc(S(N)(=O)=O)cc3)C(c3ccc(F)cc3)C2)cc1 (stereo not drawn),?,?,?,9.2µM,i
CCOC(=O)c1c(NC(=O)N/N=C/c2ccccc2OCC)sc(C(C)=O)c1C,?,?,16µM,i,i
COc1ccc(-c2ccc(-c3noc(-c4ccccc4C)n3)c(OC)n2)cc1,15µM,i,i,i,i
COc1ccccc1N1CCN(c2ccc(-c3ccccc3)nn2)CC1,2.6µM,2.1µM,2.1µM,4.1µM,?
CCOC(=O)c1c(C)[nH]c(C)c1S(=O)(=O)N1CCC(C(=O)N2CCN(c3cccc(C)c3)C(C)C2)CC1 (stereo not drawn),nt,i,i,nt,nt
SMILES,MCF10A rereplic,KB-V1 MDR tox,KB-3-1 tox,SW480 rerep,ELG1 DNA repair
CN(C)c1ccc(CNC(=O)c2cccn2-c2nnc(N3CCCCC3)s2)cc1,nt,i,i,nt,nt
Cc1nc2ccccc2n1CC(O)COc1ccc(Br)cc1 (stereo not drawn),i,13µM,?,i,?
Nc1nnc(SCC(=O)Nc2cccnc2Cl)s1,i,i,i,i,i
CCN(CC)c1ccc(N=Cc2c(C)[nH]c3ccccc23)cc1,i,i,i,8.2µM,i
COc1cccc(N2CCN(C(=O)c3ccc4c(=O)n(CCc5ccccc5)c(=O)[nH]c4c3)CC2)c1,nt,i,i,nt,nt
COc1cc2c(-c3cccc(Cl)c3)nc3c(c(C)nn3-c3ccccc3)c2cc1OC,nt,?,i,nt,nt
c1cnc2c(OCc3cn4cccnc4n3)cccc2c1,11.6µM,i,i,i,?
COC(=O)c1ccc2nc(-c3cccc(Br)c3)c(Cc3ccsc3)n2c1,nt,i,i,nt,nt
Cc1ccc(OCC(=O)N(Cc2ccccc2)C(C)C)c([N+](=O)[O-])n1,i,i,i,i,i
COc1cc(Br)ccc1C1CC(=O)C(C)C(c2ccc(Br)cc2OC)N1 (stereo not drawn),?,i,i,i,?
O=C(CNC1=NCCS1)c1c[nH]c2ccccc12,nt,i,?,nt,nt
COc1ccc(OC)c(C(C[N+](=O)[O-])c2c(C)cc3ccccn23)c1 (stereo not drawn),?,?,?,?,i
COc1ccc(Nc2c3c(nc4ccccc24)CCCC3)cc1OC,i,?,?,i,i
Cc1ccc(C(=O)NCc2ccco2)cc1Br,i,i,i,i,i
C[C@@H]1CCC(=O)N(CC[C@H](Sc2ccc(Br)cc2)c2ccccc2)CC1,i,?,?,i,i
COc1ccc(-c2nn3c(-c4cc(C)[nH]n4)nnc3s2)cc1,nt,i,i,nt,nt
OCCN=C1CCCc2c1[nH]c1ccc(Cl)cc21,i,0.73µM,2.1µM,i,i
CC(C)N1C(=O)c2ccccc2NC(=O)C1C(=O)NCc1ccccc1 (stereo not drawn),nt,i,i,nt,nt
COc1cc(NC(=O)c2c(C)nn(-c3ccc(F)cc3)c2-n2cccc2)cc(OC)c1,nt,i,i,nt,nt
CC(C)N1CCC2(CC1)N=C(c1ccc3c(c1)OCO3)CC(c1cc(Cl)ccc1O)N2 (stereo not drawn),5.8µM,?,15µM,?,i
